Test results from PubChem BioAssay.
Active and inactive are the calls of the source.

Assays:
[1] = molecular target: Albumin (Bos taurus) (UniProt P02769); experiment: bovine serum albumin binders on microarray, profiling panel, artefact control for SMM control protein annotation, biochemical, small-molecule microarray, Alexa647 label, 635/667 nm fluorescence (AID 1118); conditions: BSA-A647 binding, fluorescence 635 nm, higher = more signal;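 note: score merges 667 nm emission intensity and signal-to-noise per printed compound spot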
Chain of Albumin (Bos taurus) (P02769 whole entry, looked up): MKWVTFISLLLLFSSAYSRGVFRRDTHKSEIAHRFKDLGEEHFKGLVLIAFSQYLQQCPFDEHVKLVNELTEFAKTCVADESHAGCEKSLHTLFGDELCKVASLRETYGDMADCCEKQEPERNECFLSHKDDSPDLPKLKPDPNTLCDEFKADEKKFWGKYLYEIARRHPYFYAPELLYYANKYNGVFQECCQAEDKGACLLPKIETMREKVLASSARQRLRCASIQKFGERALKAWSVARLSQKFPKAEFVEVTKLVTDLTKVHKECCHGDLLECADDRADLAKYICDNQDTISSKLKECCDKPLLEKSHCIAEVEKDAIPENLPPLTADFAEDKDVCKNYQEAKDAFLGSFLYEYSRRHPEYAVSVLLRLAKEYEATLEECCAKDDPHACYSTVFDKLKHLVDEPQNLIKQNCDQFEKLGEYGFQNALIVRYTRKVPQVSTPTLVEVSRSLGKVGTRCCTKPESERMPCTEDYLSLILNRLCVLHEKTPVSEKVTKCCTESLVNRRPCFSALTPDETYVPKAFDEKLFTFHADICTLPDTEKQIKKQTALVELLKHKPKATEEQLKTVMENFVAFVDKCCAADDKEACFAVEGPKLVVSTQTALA

[2] = small-molecule microarray binders of probe aXIP, primary screen, biochemical, NeuroSMM set, 635/667 nm fluorescence (AID 1119); conditions: higher = more signal, called active from +8 up or from −8 down;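 note: probe is the protein aXip251-270 applied at 1 µg/mL to compound-printed slides; binding of probe to printed compounds measured as 667 nm fluorescence plus signal to noise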
[3] = small-molecule binders of probe aNOTCH3, primary screen, biochemical, small-molecule microarray, 635/667 nm fluorescence (AID 1120); conditions: higher = more signal;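 note: probe is a biotin-tagged antibody raised against NOTCH3 rather than NOTCH3 protein; score merges spot fluorescence near 667 nm with spot signal to noise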
[4] = small-molecule binders of probe aNOTCH2, primary screen, biochemical, small-molecule microarray, 635/667 nm fluorescence (AID 1121); conditions: higher = more signal;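 note: score merges feature fluorescence read at 667 nm with its signal to noise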
[5] = molecular target: Carbonic anhydrase 2 (Homo sapiens) (UniProt P00918); experiment: CAII small-molecule binders, profiling panel, biochemical, small-molecule microarray, Alexa647-labelled CAII (AID 1122); conditions: CAII-A647 binding fluorescence, higher = more signal
[6] = COS7 lysate on small-molecule microarray, probe aHis, 635 nm (AID 1123); conditions: COS7 cell lysate, fluorescence, higher = more signal;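 note: z-score combines 667nm fluorescence intensity with signal-to-noise per printed compound spot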
[7] = compound binding in COS7 lysate, probe aLAP1, primary screen, cell lysate, small-molecule microarray (AID 1124); conditions: probe aLAP1, fluorescence, higher = more signal;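 note: lysate comes from COS7 cells expressing LAP1 and is applied at 0.3 µg/mL; score merges spot fluorescence near 667 nm with signal-to-noise over triplicate slides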
[8] = tested on: Sam68 (KHDRBS1); experiment: Sam68 small-molecule binders, primary screen, biochemical, small-molecule microarray, 635 nm fluorescence (AID 1125); conditions: small-molecule microarray binding, higher = more signal;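 note: score merges 667 nm channel intensity with signal to noise over triplicate slides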
[9] = tested on: Chordin-like protein 2 (CHRDL2); experiment: CHRDL2 small-molecule binders, primary screen, biochemical, small-molecule microarray, 635 nm fluorescence (AID 1126); conditions: small-molecule microarray binding, fluorescence 635 nm; higher = more signal;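 note: printed compound slides probed with Chrdl2 protein at 4 µg/mL for 1 h at 4 C; score merges 667 nm emission intensity with signal to noise over three replicate slides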
[10] = molecular target: Concanavalin-A (Canavalia ensiformis) (UniProt P02866); experiment: ConA small-molecule binders, primary screen, artefact control for SMM control protein annotation, biochemical, small-molecule microarray, Alexa647 label, 635 nm (AID 1127); conditions: ConA-A647 binding fluorescence, higher = more signal;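 note: z combines 667 nm emission intensity with signal-to-noise across three replicate slides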
Chain of Concanavalin-A (Canavalia ensiformis) (P02866 whole entry, looked up): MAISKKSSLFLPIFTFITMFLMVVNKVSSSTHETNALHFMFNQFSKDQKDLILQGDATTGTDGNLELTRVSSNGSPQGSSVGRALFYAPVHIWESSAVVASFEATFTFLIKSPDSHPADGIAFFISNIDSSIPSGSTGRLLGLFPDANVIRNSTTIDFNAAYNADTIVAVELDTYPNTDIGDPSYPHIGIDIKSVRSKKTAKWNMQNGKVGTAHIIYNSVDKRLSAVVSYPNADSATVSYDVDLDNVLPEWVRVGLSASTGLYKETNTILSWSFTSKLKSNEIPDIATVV

[11] = anti-His antibody binders, primary screen, artefact control for SMM control protein annotation, biochemical, small-molecule microarray, 635 nm fluorescence (AID 1128); conditions: anti-His Alexa647 antibody binding, higher = more signal;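 note: score merges feature fluorescence with signal-to-noise for each printed compound spot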
[12] = tested on: Human papillomavirus type 1a E7 protein (residues 1-88); experiment: HPV1a E7 small-molecule binders, primary screen, biochemical, small-molecule microarray, residues 1-88, 635 nm (AID 1129); conditions: small-molecule microarray binding, fluorescence 635 nm; higher = more signal
[13] = molecular target: Focal adhesion kinase 1 (Homo sapiens) (UniProt Q05397); experiment: small-molecule microarray binders of FAK, primary screen, biochemical, 635/667 nm fluorescence, BSA, DTT (AID 1130); conditions: PTK2 binding, 635 nm fluorescence, higher = more signal;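 note: composite of spot emission at 667 nm and signal to noise over triplicate slides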
Chain of Focal adhesion kinase 1 (Homo sapiens) (Q05397 whole entry, looked up): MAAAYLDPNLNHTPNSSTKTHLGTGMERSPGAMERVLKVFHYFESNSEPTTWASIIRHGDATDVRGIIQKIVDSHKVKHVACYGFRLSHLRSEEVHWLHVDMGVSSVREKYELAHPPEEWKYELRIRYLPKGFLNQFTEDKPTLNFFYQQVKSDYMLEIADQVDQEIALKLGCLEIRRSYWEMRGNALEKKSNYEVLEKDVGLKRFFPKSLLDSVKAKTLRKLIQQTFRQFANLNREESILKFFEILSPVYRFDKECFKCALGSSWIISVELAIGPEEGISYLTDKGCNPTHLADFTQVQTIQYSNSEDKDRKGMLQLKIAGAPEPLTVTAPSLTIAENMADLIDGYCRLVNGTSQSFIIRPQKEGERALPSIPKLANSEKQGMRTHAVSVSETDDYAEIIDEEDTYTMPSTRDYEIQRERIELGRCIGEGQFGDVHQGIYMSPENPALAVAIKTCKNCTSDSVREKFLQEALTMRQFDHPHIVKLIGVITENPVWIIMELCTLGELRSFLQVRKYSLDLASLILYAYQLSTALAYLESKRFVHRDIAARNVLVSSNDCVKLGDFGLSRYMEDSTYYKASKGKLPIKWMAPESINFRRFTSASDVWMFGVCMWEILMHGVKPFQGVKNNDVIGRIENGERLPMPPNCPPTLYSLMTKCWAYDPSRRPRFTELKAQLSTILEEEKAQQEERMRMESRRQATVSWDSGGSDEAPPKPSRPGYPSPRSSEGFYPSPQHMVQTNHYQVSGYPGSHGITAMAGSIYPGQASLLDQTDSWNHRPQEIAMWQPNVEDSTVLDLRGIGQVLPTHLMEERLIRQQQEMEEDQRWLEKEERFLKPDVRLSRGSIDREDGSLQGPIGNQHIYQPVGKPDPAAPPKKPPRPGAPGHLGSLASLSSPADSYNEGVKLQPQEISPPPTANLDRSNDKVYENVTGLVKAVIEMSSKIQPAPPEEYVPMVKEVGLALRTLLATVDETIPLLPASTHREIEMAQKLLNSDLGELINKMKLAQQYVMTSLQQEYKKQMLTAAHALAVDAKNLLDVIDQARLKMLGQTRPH

[14] = tested on: Fibrinogen (Alexa647-labelled); experiment: fibrinogen binders on compound microarrays, profiling panel, artefact control for SMM control-protein annotation, biochemical, small-molecule microarray, 635/667 nm fluorescence (AID 1131); conditions: fibrinogen-A647 binding fluorescence, higher = more signal;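 note: z-score merges 667 nm fluorescence with per-spot signal-to-noise over triplicate slides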
[15] = molecular target: Follistatin (Homo sapiens) (UniProt P19883); experiment: follistatin binders on small-molecule microarrays, primary screen, biochemical, small-molecule microarray, 635/667 nm fluorescence (AID 1132); conditions: FST binding, 635 nm fluorescence, higher = more signal
Chain of Follistatin (Homo sapiens) (P19883 whole entry, looked up): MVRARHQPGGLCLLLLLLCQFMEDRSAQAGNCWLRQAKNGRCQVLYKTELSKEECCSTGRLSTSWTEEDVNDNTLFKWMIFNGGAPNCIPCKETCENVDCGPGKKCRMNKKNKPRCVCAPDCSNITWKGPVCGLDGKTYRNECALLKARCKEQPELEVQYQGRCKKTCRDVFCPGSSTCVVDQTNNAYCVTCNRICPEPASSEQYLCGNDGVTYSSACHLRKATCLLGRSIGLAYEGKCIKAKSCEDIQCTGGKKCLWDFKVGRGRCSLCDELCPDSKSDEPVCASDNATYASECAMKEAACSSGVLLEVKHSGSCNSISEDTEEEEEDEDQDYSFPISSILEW

[16] = molecular target: Fibroblast growth factor 2 (Homo sapiens) (UniProt P09038); experiment: FGF2 binders on small-molecule microarrays, primary screen, biochemical, small-molecule microarray, 635/667 nm fluorescence (AID 1133); conditions: small-molecule microarray binding, FGF2, fluorescence 635/667; higher = more signal
Chain of Fibroblast growth factor 2 (Homo sapiens) (P09038 whole entry, looked up): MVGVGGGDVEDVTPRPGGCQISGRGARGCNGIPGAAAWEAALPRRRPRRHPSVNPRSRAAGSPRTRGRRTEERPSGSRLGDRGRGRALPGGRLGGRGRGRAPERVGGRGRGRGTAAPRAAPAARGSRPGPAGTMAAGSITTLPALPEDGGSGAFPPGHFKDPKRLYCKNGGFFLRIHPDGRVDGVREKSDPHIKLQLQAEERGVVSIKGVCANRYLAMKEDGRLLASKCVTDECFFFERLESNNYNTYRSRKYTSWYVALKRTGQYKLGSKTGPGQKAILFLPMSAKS

[17] = mitochondrial membrane potential change in A549 cells, profiling panel, cell-based, JC-1 fluorescence, basal, 24 h, 100 nL (AID 1138); conditions: higher = more signal;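 note: A549 lung adenocarcinoma cells under basal conditions with no added stimulus; test concentration not given here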
[18] = tested on: Lefty1; experiment: Lefty1 binders on small-molecule microarrays, primary screen, biochemical, small-molecule microarray, 635/667 nm fluorescence (AID 1139); conditions: small-molecule microarray binding, fluorescence 635/667; higher = more signal
[19] = tested on: wheat germ agglutinin (Triticum aestivum), Alexa647-labelled; experiment: wheat germ agglutinin binders on compound microarrays, profiling panel, artefact control for SMM control-protein annotation, biochemical, small-molecule microarray, 635/667 nm fluorescence (AID 1140); conditions: WGA-A647 binding, 635 nm fluorescence, higher = more signal;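 note: score merges 667 nm feature emission with signal to noise over triplicate slides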
[20] = molecular target: Luciferin 4-monooxygenase (Photinus pyralis) (UniProt P08659); experiment: firefly luciferase enzyme inhibitors, primary screen, biochemical, luminescence, purified enzyme, 2006 set (AID 1141); conditions: SteadyGlo luminescence, 30 min, higher = more signal, called active from +8 up or from −8 down;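 note: cell-free assay with purified firefly luciferase at 100 ng per well in PBS; test concentration not given here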
Chain of Luciferin 4-monooxygenase (Photinus pyralis) (P08659 whole entry, looked up): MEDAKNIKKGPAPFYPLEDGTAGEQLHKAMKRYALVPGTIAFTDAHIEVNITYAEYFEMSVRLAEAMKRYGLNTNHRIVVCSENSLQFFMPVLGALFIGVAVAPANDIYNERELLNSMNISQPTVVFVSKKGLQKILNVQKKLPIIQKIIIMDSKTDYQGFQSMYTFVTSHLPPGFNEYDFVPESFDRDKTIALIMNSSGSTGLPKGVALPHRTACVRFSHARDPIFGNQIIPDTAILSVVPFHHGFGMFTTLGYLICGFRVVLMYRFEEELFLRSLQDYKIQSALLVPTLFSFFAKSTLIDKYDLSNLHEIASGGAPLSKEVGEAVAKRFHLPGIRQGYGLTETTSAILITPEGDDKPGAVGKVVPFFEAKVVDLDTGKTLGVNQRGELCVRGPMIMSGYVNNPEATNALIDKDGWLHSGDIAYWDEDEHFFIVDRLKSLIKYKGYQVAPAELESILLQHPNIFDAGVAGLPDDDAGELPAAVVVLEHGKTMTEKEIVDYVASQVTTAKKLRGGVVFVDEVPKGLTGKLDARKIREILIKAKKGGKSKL

| Structure (SMILES) | composite z-score [1] | composite Z-score [2] | composite z-score [3] | composite z-score [4] | composite z-score [5] | composite z-score [6] | composite z-score [7] | composite z-score [8] | composite z-score [9] | composite z-score [10] | composite z-score [11] | composite z-score [12] | composite z-score [13] | composite z-score [14] | composite z-score [15] | composite z-score [16] | z-score [17] | composite z-score [18] | composite z-score [19] | z-score [20] |
| --- | --- | --- | --- | --- | --- | --- | --- | --- | --- | --- | --- | --- | --- | --- | --- | --- | --- | --- | --- | --- |
| COC(=O)C(CC#Cc1ccc2c(c1)[C@]1(C(=O)N2)[C@H](C(=O)N2CCc3cc(OC)c(OC)cc3C2)[C@H]2C(=O)O[C@H](c3ccccc3)[C@H](c3ccccc3)N2[C@@H]1c1ccccc1OCCO)C(=O)OC | 0.27 | 0.112 (inactive) | 0.0793 | -0.135 | 0.59 | 2.3 | -0.461 | 1.3 | 0.463 | 1.14 | 1.21 | 1.19 | 0.536 | 0.613 | 1.4 | 1.39 | -1.64 | 1.55 | 1.17 | -0.134 (inactive) |
| COc1ccc([Si](C)(C)[C@H]2[C@H](CC(=O)N3CCC[C@H]3CO)O[C@@]3(C(=O)N(Cc4ccc(N5CCCCC5=O)cc4)c4ccccc43)[C@@H]2C)cc1 | 0.664 | -0.765 (inactive) | 0.212 | -0.108 | 0.292 | 1.27 | 0.0516 | 1.3 | 0.824 | 1.18 | 0.952 | 1.17 | 0.516 | 0.655 | 1.27 | 1.17 | 1.39 | 1.49 | 0.513 | 0.627 (inactive) |
| COCCOC(=O)N1C(=O)[C@@]2(c3cc(C#CCC(C(=O)OC)C(=O)OC)ccc31)[C@H](C(=O)Nc1nc3ccccc3s1)[C@H]1C(=O)O[C@H](c3ccccc3)[C@H](c3ccccc3)N1[C@@H]2c1ccc(O)cc1 | 0.268 | 0.247 (inactive) | 0.512 | -0.0282 | 0.279 | 1.13 | 0.705 | 1.3 | 1.07 | 1.04 | 0.777 | 1.21 | 0.235 | 0.461 | 1.3 | 1.46 | -2.26 | 1.29 | 0.762 | 0.258 (inactive) |
| CCCC#C[Si](O[C@H](CC)c1cn(Cc2ccccc2)nn1)(C(C)C)C(C)C | 0.603 | 0.244 (inactive) | 0.151 | 0.0263 | 0.365 | 0.855 | -0.193 | 0.793 | 0.379 | 0.572 | 0.738 | 0.209 | 0.0116 | 0.903 | 1.01 | 0.525 | -0.0817 | 0.828 | 0.143 | -0.403 (inactive) |
| CC1CC/C=C\[C@H]2OC34C=CCN(c5ccc6ccccc6c5)C(=O)[C@H]3N(C(C)CO)C(=O)[C@@H]4C2C(=O)O1 (stereo not given in full) | -0.333 | -0.105 (inactive) | -0.226 | -0.181 | 0.725 | -0.976 | 0.105 | -0.849 | -0.837 | -0.654 | 0.0166 | -1.72 | -0.785 | -1.17 | -0.69 | -0.911 | 0.838 | -0.546 | -0.946 | -1.2 (inactive) |
| C=C1C(=O)C=C2CN(C(=O)c3ccccc3)[C@@](Cc3ccc(OC)cc3)(C(=O)OC)[C@@H]12 | 1.07 | 0.579 (inactive) | 0.711 | 0.11 | 0.523 | 3.32 | 0.471 | 1.3 | -0.639 | 1.14 | 1.07 | 1.26 | 0.408 | 1.02 | 1.29 | -0.0686 | -0.322 | 0.381 | 1.13 | 3.22 (inactive) |
| NC(=O)N1C(=O)C2C(C1=O)C1C=C(CCCO)C2C(c2ccc(CN3CCCC3)cc2)N1Cc1cc2c(cc1Br)OCO2 (stereo not given) | -0.939 | -0.328 (inactive) | -0.323 | -0.117 | 0.339 | 0.344 | 0.117 | -0.312 | 0.192 | -0.129 | 0.197 | -0.445 | -0.214 | -0.713 | 0.583 | 1.2 | -0.193 | 0.117 | -0.419 | 0.542 (inactive) |
| C=C(CCCC)/C(=C/C[C@H](OC(=O)c1ccncc1)c1cccc(OCCO)c1)c1cnc2ccccc2c1 | 0.677 | -0.12 (inactive) | 0.211 | -0.0649 | 0.861 | 1.17 | 0.423 | 1.26 | 0.51 | 0.831 | 0.13 | 1.1 | 0.469 | 0.957 | 1.11 | 0.688 | 2.01 | 1.07 | 0.851 | -0.78 (inactive) |
| C=CCC(OC(C)=O)[C@@H]1[C@@H](N(Cc2ccc(-c3cccc(C(F)(F)F)c3)o2)C(=O)c2ccc(-c3ccccc3)cc2)c2cc(OCCCO)ccc2N1C(=O)c1ccc2ccccc2c1 (stereo not given in full) | -0.192 | -0.0127 (inactive) | 0.0445 | -0.0707 | 0.323 | 0.234 | -0.376 | -0.689 | 0.0823 | -0.654 | -0.191 | -0.06 | 0.0473 | -0.0951 | 1.02 | 0.23 | 0.413 | 1.17 | 0.0415 | 0.85 (inactive) |
| C[C@]1(C(=O)O)c2ccccc2C(=O)N(Cc2cc(F)cc(C(F)(F)F)c2)[C@H]1c1ccc(CO)cc1 | 0.286 | -0.228 (inactive) | -0.0126 | -0.182 | 0.677 | 1.6 | -0.276 | 0.0491 | 0.447 | 0.255 | 0.201 | 0.349 | 0.263 | 0.955 | 0.88 | 0.299 | -1.06 | 0.956 | 0.0471 | 0.759 (inactive) |
